This is an account of results in paper PMC7826789 (International Journal of Molecular Sciences, 2021).

The subject of one test is AURKC.
On to `CN1CCN(C(=O)c2ccc(NC(=O)Nc3ccc(N(C)c4ccnc(Nc5ccc(CS(C)(=O)=O)cc5)n4)cc3)cc2)CC1.Cl` [GW830263A], for which the Kinases covered entry is reported as “AURKC”.
The same measure, in the same setting: the entry for `CCn1cc(-c2ccnc3[nH]c(-c4cccc(CN(C)C)c4)cc23)c(-c2ccc(NC(=O)N(C)C)cc2)n1` [GSK1070916] is “AURKC”; for `CN(C)CCNC(=O)Nc1ccc(N(C)c2ccnc(Nc3ccc(CS(C)(=O)=O)cc3)n2)cc1.Cl` [GW830900A] it is “AURKC”; for `COc1cccc(-c2c[nH]c3c(N/N=C/c4ccncc4)ncnc23)c1` [GW814408X] it is “AURKC”.

In another test the test system is BLK.
As to `Cc1ccc(C(=O)Nc2ccc(Nc3ccnc4cc(-c5ccccn5)ccc34)cc2O)cc1` [GW440146], the Kinases covered result was “BLK”.
Same read-out and setting: then `COc1cc2ncnc(Nc3cccc(Cl)c3F)c2cc1O[C@H]1CC[C@H]([C@@H]2NCCNC2=O)CC1` [BI00133844], with “BLK”.
For `COc1cc2ncnc(Nc3cccc(Cl)c3F)c2cc1O[C@H]1CC[C@@]2(CC1)NCCNC2=O` [BI00113608], the Kinases covered entry is “BLK”.

A further test has as its system BRAF.
Consider `O=C(Nc1cccc(-c2nn3ncccc3c2-c2ccnc(Nc3cccnc3)n2)c1)c1c(F)cccc1F` [GSK312879], for which the Kinases covered entry is given as “BRAF”.
As to `CCCS(=O)(=O)Nc1ccc(F)c(-n2cc(-c3cncc(OC)c3)nn2)c1F` [BI00865461], the Kinases covered result is reported as “BRAF”.
On the same count and under the same terms, then `COC(=O)c1c(-c2ccccc2)c2cc(OC)ccc2c(=O)n1Cc1ccccc1` [TPKI-97], with “BRAF”; and `CN(C)CCN(C)C(=O)c1cc(-c2ccncc2)c(-c2ccc(Cl)c(O)c2)o1` [SB-710397], with “BRAF”.
As for `CN(C)CCOc1ccc(-c2nc(-c3ccc4c(c3)CC/C4=N\O)c(-c3ccncc3)[nH]2)cc1` [SB-590885], the Kinases covered result is listed as “BRAF”.

The next test concerns CDK2.
Regarding `NS(=O)(=O)c1ccc(Nc2ncc(-c3ccccc3)o2)cc1` [GW572399X], the Kinases covered result was “CDK2”.
On the same count and under the same terms, the entry for `CC(C)COC(=O)c1ccc2c(c1)/C(=C/Nc1ccc(S(N)(=O)=O)cc1)C(=O)N2` [GW416981X] is “CDK2”; for `NS(=O)(=O)c1ccc(N/N=C2\C(=O)Nc3ccc(C(=O)NCc4ccncc4)cc32)cc1` [GW300657X] it is “CDK2”; for `O=C(Nc1n[nH]c2nc(-c3ccc(O)cc3)c(Br)cc12)C1CC1` [SB-725317] it is “CDK2”.
For the compound `NS(=O)(=O)c1ccc(N/N=C2\C(=O)Nc3ccc(-c4cnco4)cc32)cc1` [GW276655], the Kinases covered result is on record as “CDK2”.
Same read-out and setting: the entry for `NS(=O)(=O)c1ccc(N/N=C2\C(=O)Nc3ccc(Cl)cc32)cc1` [GW280670X] is “CDK2”.
